Reference: the supplement of paper PMC12669032
A number with no mark means an inactive call.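 How the source made its calls: active = AUC reduced over 20% with Padj below 0.05 in at least 2 of 3 replicates; inactive = otherwise.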

Key:
Assay in all cases: growth AUC relative to DMSO control (median of replicates) (fraction); higher = more growth (less inhibition), active = hit call of the paper
Details in all cases: 20 µM; 24 h
[1] = test system: Coprococcus comes
Method in brief: (§1)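 For each compound at 20 µM (1% DMSO), gut bacterial monocultures seeded at OD600 0.05 grew anaerobically in mGAM at 37 °C in round-bottom 96-well plates. Hourly OD600 readings over 24 h gave growth curves whose minimum OD was set to 0. Area under these curves was normalised to the plate median of solvent-only wells, or to row and column medians on the industrial chemical plate. Values are medians of three biological replicates grown on separate days.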

[2] = test system: Escherichia coli ED1a
Method in brief: as §1

[3] = test system: Escherichia coli IAI1
Method in brief: as §1

[4] = test system: Eubacterium rectale
Method in brief: as §1

[5] = test system: Fusobacterium nucleatum subsp. animalis
Method in brief: as §1

[6] = test system: Lactobacillus gasseri
Method in brief: as §1

[7] = test system: Lactobacillus paracasei
Method in brief: as §1

[8] = test system: Odoribacter splanchnicus
Method in brief: as §1

[9] = test system: Parabacteroides distasonis
Method in brief: as §1

[10] = test system: Parabacteroides merdae
Method in brief: as §1

[11] = test system: Roseburia intestinalis
Method in brief: as §1

[12] = test system: Streptococcus salivarius
Method in brief: as §1

Row | Structure (SMILES) | growth AUC [1] | growth AUC [2] | growth AUC [3] | growth AUC [4] | growth AUC [5] | growth AUC [6] | growth AUC [7] | growth AUC [8] | growth AUC [9] | growth AUC [10] | growth AUC [11] | growth AUC [12]
1 | N#Cc1nn(-c2c(Cl)cc(C(F)(F)F)cc2Cl)c(N)c1S(=O)C(F)(F)F (configuration not stated) | 1 | 1.01 | 0.981 | 0.951 | 0.974 | 0.811 | 0.98 | 0.93 | 0.714 (active) | 0.87 | 0.914 | 0.811
2 | CC(Oc1ccc(Cl)cc1Cl)C(=O)O (configuration not stated) | 1.02 | 0.978 | 0.966 | 1.04 | 0.97 | 0.927 | 0.989 | 0.965 | 0.857 | 0.973 | 0.978 | 0.981
3 | CCNc1nc(NC(C)C)nc(SC)n1 | 1.01 | 0.974 | 0.989 | 1 | 1.13 | 0.987 | 0.992 | 0.999 | 1.01 | 1.04 | 1.02 | 0.973
4 | N#CN=C1SCCN1Cc1ccc(Cl)nc1 | 1.04 | 0.966 | 0.996 | 0.979 | 1.11 | 1.03 | 0.963 | 1.02 | 1.03 | 1.01 | 1.01 | 1.01
5 | CCCOCC(=Nc1ccc(Cl)cc1C(F)(F)F)n1ccnc1 | 0.505 (active) | 0.994 | 0.995 | 0.382 (active) | 1.11 | 0.894 | 0.938 | 0.932 | 0.746 (active) | 0.894 | 0.805 | 0.982
6 | COC(=O)C(C)(Cl)Cl | 0.987 | 0.977 | 1.02 | 0.934 | 1.03 | 1.18 | 1.03 | 0.956 | 1.05 | 1.04 | 1.12 | 0.979
